Our source for the inhibition values is ChEMBL document CHEMBL3433997, “St. Jude Leishmania screening dataset” (2016).

For this assay, the target named is Glucose transporter (Leishmania mexicana) (UniProt O61059). Briefly: ST_JUDE_LEISH: Cytotoxicity at 2uM final concentration against transgenic Leishmania Mexicana promastigotes LmGT2 that are glucose transport deficient and complemented with the L. Mexicana glucose transporter 2. Activity is measured by DNA content using SYBR green in vitro. The format is functional.
The inhibition is the drop in the measured response relative to a control, in per cent. As to `CCc1cc2c3c(N)nc(N)nc3ccc2n1C(CC)CC`, the inhibition came out at 65.2%.
In the case of `CN1CCN(c2cccc(-c3nnc(-c4ccc(OCC(=O)NCc5cccc(C(F)(F)F)c5)c([N+](=O)[O-])c4)o3)c2)CC1`, the inhibition came to 6.46%.
Consider `COc1cc(C)ccc1S(=O)(=O)N1CCCCC(c2ccc(C(F)(F)F)cc2)=N1`, for which the inhibition was found to be 10.3%.
As for `Cc1cccc2nc(-c3ccc(-c4ccc(NC(=O)c5cncn5C)cc4)s3)[nH]c12`, the inhibition came to 7.26%.
On to `Cc1cc(C(=O)Nc2ccc3c(c2)CCN3C2CCN(Cc3csc4ccccc34)C2)no1` (stereo not given), for which the inhibition was found to be 1.87%.
The same measure for `O=C(Nc1ccc(F)cc1)NC1CCN(c2ccnc3cc(Cl)ccc23)CC1`: 1.68%; for `COC(=O)c1cccc(CNCc2ccc(-c3ccc(-c4nc5cc(C(F)(F)F)ccc5[nH]4)cc3)cc2)c1`: 2.35%.
The value for `CCCn1c(Sc2ccc(C#N)c([N+](=O)[O-])c2)nnc1-c1ccc(OC)cc1` was -0.23%; that for `CCCCCCN1CCC(CNCc2cccc(Cl)c2)CC1` was 1.97%; that for `Cn1cncc1CCN(Cc1ccc(-c2ccc(C(F)(F)F)cc2)cc1)C(=O)Cn1c(SCc2cccc(F)c2F)cc(=O)c2ccccc21` was 2.14%.
Turning to `CC(C)C[C@H](NC(=O)c1cc(-c2ccc(C(C)(C)C)cc2)no1)C(=O)O.CC(C)C[C@H](NC(=O)c1conc1-c1ccc(C(C)(C)C)cc1)C(=O)O`, the inhibition was determined as 0.84%.
With `COc1ccccc1N1CCN(CCCCNC(=O)c2ccc(NC(=O)c3ccc(OC(F)(F)F)cc3)cc2)CC1`, the inhibition was 1.25%.
For `O=S(=O)(Nc1cccc(CCN2CCC(N3CCCCC3)CC2)c1)c1ccc(-c2ccccc2)cc1`, the inhibition was 3.57%.
For the molecule `CCc1cn2c3c(cc(C(=O)N[C@@H](Cc4cccc(Cl)c4)[C@H](O)CNC4CC4)cc13)N(C)S(=O)(=O)CC2`, the inhibition was -2.88%.
`O=C(NC(CCCN1CCC2(CC1)OCc1ccccc12)c1ccc(Cl)c(Cl)c1)c1cc(C(F)(F)F)cc(C(F)(F)F)c1` (stereo not given): the inhibition is -2.79%.
On to `CCC[C@@H]([C@@H](CC(C)C)C(=O)N[C@@H](CCC/N=C(/N)NS(C)(=O)=O)C(=O)Nc1nccs1)N(O)C=O`, for which the inhibition amounted to 6.5%.
For the molecule `COc1cc2nc(NCCc3ccccc3)nc(NCc3ccc(C#N)cc3)c2cc1OC`, the inhibition is 2.83%.
The same measure for `Fc1ccc2c(NN=Cc3ccc(Cl)cc3)ccnc2c1`: 6.76%; for `CCOc1c(OC)ccc2c1CCN(CCN1CCC(NC(=O)c3ccc(-c4cccc(C(F)(F)F)c4C(F)(F)F)cc3)CC1)C2`: 1.39%.
The same measure for `COc1ccc2nc(C)cc(NCc3ccc4ccccc4c3)c2c1`: 5.11%; for `Cc1cc(C)n(Cc2ccc(C(=O)NCC3CCCCC3)cc2)n1`: 2.61%.
Regarding `CCCNCc1ccc(-c2ccc(CN(CCOC)C(=O)CCc3ccc(OC)cc3)cc2)nc1`, the inhibition turned out to be 1.11%.
For `C=C[C@]1(C)C[C@@H](OC(=O)c2n[nH]c3ccccc3c2=O)[C@]2(C)[C@H](C)CC[C@]3(CCC(=O)[C@H]32)[C@@H](C)[C@@H]1O`, the inhibition was -0.71%.
Take `CCCCCN1CCC(NS(=O)(=O)c2cccc(C(=O)Nc3ccc(C(F)(F)F)cc3)c2)C1` (stereo not given): the inhibition worked out at 1.9%.
The value for `Oc1cc(NCCCNC2CCc3c(Cl)cc(Cl)cc32)nc2ccccc12` (stereo not given) was 3.08%; that for `Nc1ncc(-c2ccc(F)c(Cl)c2)c(N)n1` was 1.32%.
Consider `CC1CN(CCCn2c3ccccc3c3ccc(C(=O)CCCN(C)C)cc32)CC(C)N1` (stereo not given), for which the inhibition is 1.24%.
The same measure for `CC(=O)Nc1ccc(C2NC(=O)NC(c3ccccc3)=C2c2nc3ccccc3s2)cc1` (stereo not given): 2.69%; for `O=C(Nc1ccc(Cl)cc1)c1cc(Cl)cc2nc(C(F)(F)F)[nH]c12`: 9.44%.
For `N#Cc1ccc(CNCCCCCCCNCc2ccc(-c3ccccc3)cc2)cc1`, the inhibition came out at 5.28%.
As to `Cn1nc(-c2ccc(CN[C@@H]3CCc4ccc(O)cc43)cc2)c2cnc(NCCCN3CCCC3)nc21`, the inhibition turned out to be 1.31%.
As for `OC(CNc1ccnc(Nc2cccc(CCN3CCOCC3)c2)n1)c1ccccc1` (stereo not given), the inhibition was 1.35%.
Consider `Cc1c[nH]c2cc(/C=C/C(=O)NC3CCC(CCN4CCc5ccc(C#N)cc5CC4)CC3)ccc12` (stereo not given), for which the inhibition came out at 2.01%.
The same measure for `Fc1ccc2[nH]c3c(NCCN4CCCCC4)ncnc3c2c1`: -1.11%.
Regarding `CCN(CC)CCN(Cc1ccc(-c2ccc(C(F)(F)F)cc2)cc1)C(=O)Cn1c(SCc2ccc(F)cc2)nc(=O)c2ccccc21`, the inhibition was found to be 1.8%.
In the case of `O=C(Nc1cccc(-c2cccc(-c3nc4cc(C(F)(F)F)ccc4[nH]3)c2)c1)Nc1ccc(F)c(F)c1F`, the inhibition amounted to 0.55%.
Regarding `COc1ccc(-n2ccnc2SCC(=O)Nc2cccc(C(F)(F)F)c2)c(OC)c1`, the inhibition is -0.9%.
The value for `CCc1cn2c3c(cc(C(=O)N[C@@H](Cc4ccccc4)[C@H](O)CNC4CCOCC4)cc13)N(C(C)C)S(=O)(=O)CC2` was 0.93%; that for `Cc1nc(N)nc(N)c1OCCCOc1cccc(Cl)c1Cl` was 56.7%.
`CN(CCCN(C)c1cc(NC(=O)c2ccc(F)cc2)ccn1)Cc1cccc(O)c1`: the inhibition is -0.03%.
